Experimental data as given in PubChem BioAssay AID1159580 (chemical genetic matrix, 2015).
In all, about 5,500 compounds went through this assay and about 2,000 (36%) were called active. About 18% were inconclusive and are not listed. No stated cut-off is given here; in the data, active means normalized growth mostly below about 0.91 (no sharp cut-off); inconclusive means no clear call, values can overlap the other calls; inactive means mostly above about 0.92. Some of the results follow.

Test: chemical genetic growth profiling, strain panel (AID 1159580);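 further: tested at 20 µM; growth read once vehicle control cultures reached saturation at 30 °C; 1 = growth at the plate median or of vehicle wells; lower values mean less growth of the strain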
Conditions: S. cerevisiae deletion strains, growth OD

Measured: normalized growth

C[N+]1(C)C2CC(OC(=O)[C@H](CO)c3ccccc3)CC1C1OC12 (stereo partly specified)
inactive: locus YAL040C, strain CLN3, hits give low values 0.999 | locus YCL061C, strain MRC1 (second series), hits give low values 1 | locus YDR363W, strain ESC2, hits give low values 0.998 | locus YER002W, strain NOP16, hits give low values 0.981 | locus YMR263W, strain SAP30, hits give low values 0.998 | locus YMR307W, strain GAS1, hits give low values 0.946 | locus YNL153C, strain GIM3, hits give low values 0.99 | locus YNL175C, strain NOP13, hits give low values 0.996 | locus YNL197C, strain WHI3, hits give low values 0.988 | locus YNL224C, strain SQS1, hits give low values 0.994 | locus YOR083W, strain WHI5 (second series), hits give low values 0.991
